Active and inactive are the calls of the source. How the calls were made is not given here.
Target: Polyamine deacetylase HDAC10 (Homo sapiens) (UniProt Q969S8)
Experiment: inhibitors of recombinant human HDAC10 – biochemical, selectivity assay for E-cadherin restoration project, profiling panel (AID 651910)
Details: recombinant HDAC10, fluorogenic peptide substrate, deacetylation; series mostly up to 10 µM

Polyamine deacetylase HDAC10 (Homo sapiens), sequence (Q969S8 whole entry, looked up): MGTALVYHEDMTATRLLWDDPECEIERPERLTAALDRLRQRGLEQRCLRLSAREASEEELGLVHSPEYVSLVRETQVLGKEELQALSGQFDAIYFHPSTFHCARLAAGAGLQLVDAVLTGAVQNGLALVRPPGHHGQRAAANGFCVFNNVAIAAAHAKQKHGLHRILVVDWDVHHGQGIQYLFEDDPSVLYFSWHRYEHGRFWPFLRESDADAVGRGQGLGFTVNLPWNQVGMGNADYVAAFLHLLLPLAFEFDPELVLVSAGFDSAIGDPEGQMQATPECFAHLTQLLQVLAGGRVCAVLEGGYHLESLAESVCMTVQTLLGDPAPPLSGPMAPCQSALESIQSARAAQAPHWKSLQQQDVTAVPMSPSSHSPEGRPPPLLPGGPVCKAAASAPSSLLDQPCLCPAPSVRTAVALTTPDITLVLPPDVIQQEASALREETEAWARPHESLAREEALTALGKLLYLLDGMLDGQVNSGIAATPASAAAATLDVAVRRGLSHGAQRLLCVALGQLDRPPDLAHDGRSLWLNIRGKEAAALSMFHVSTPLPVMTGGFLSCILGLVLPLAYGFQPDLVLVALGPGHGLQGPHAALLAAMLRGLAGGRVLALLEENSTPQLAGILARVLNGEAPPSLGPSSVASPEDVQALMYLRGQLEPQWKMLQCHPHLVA

O=C(NCCCNC(=O)c1ccc[nH]c1=O)c1cc(-c2ccccc2)on1
outcome: inactive

From PubChem BioAssay AID651910 (Vanderbilt Specialized Chemistry Center, 2012)
